# Measurements as given in article PMC7862700, “An all-to-all approach to the identification of sequence-specific readers for epigenetic DNA modifications on cytosine”.
# Key:
# Assay in all cases: DAPPL (digital affinity profiling via proximity ligation, sequencing); 10 mM Tris-HCl pH 7.5, 50 mM NaCl, 1 mM DTT, 4% glycerol, room temperature, 30 min; GST-TFs on glutathione beads, 16-mer random dsDNA library, 0.1% formaldehyde crosslink after washing; high values mean tight binding
# FLI1 = molecular target: T1, FLI1 (Homo sapiens, UniProt Q01543 1-452); settings: protein: recombinant; tags: N-terminal GST; dsDNA, one strand shown
# T1 sequence: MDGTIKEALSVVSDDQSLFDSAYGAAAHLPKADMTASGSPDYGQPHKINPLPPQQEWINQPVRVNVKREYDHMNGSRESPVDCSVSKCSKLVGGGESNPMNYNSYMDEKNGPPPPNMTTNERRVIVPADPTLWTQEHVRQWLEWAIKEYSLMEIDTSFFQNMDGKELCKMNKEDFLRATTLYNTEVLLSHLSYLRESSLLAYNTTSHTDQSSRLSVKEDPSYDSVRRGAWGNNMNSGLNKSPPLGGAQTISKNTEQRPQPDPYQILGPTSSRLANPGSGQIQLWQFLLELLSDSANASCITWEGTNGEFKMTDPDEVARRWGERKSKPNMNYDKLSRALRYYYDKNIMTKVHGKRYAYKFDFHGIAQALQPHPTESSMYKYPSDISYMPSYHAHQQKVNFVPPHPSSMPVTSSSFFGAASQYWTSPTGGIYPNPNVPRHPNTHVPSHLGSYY
# Outline: (§1)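 GST fusions of human transcription factors were expressed in yeast and captured with glutathione beads. Once given DNA barcodes and pooled alongside a tag-only sample, they were incubated for 30 min at room temperature with 200 nmole of a random double-stranded 16-mer DNA library in Tris/NaCl/DTT/glycerol buffer, then washed, crosslinked (0.1% formaldehyde), proximity-ligated, PCR-amplified and sequenced on an Illumina NextSeq500. The binding signal of each hexamer is its read frequency for a factor divided by its frequency for the tag-only sample.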
# ELK1 = molecular target: T2, ELK1 (Homo sapiens, UniProt P19419 1-428); settings: protein: recombinant; tags: N-terminal GST; dsDNA, one strand shown
# T2 sequence: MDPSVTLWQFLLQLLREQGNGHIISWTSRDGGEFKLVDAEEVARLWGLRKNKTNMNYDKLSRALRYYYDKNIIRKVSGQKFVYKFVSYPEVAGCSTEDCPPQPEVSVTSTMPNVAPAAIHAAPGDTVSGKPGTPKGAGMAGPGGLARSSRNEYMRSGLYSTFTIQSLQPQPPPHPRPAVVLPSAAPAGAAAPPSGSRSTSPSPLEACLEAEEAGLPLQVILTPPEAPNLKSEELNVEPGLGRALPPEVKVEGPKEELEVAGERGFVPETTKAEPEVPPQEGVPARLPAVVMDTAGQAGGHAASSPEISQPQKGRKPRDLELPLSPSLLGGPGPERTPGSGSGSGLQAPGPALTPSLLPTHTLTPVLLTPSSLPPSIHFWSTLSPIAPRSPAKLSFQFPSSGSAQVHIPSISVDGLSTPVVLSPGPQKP
# Outline: as §1
# GABPA = molecular target: T3, GABPA (Homo sapiens, UniProt Q06546 1-454); settings: protein: recombinant; tags: N-terminal GST; dsDNA, one strand shown
# T3 sequence: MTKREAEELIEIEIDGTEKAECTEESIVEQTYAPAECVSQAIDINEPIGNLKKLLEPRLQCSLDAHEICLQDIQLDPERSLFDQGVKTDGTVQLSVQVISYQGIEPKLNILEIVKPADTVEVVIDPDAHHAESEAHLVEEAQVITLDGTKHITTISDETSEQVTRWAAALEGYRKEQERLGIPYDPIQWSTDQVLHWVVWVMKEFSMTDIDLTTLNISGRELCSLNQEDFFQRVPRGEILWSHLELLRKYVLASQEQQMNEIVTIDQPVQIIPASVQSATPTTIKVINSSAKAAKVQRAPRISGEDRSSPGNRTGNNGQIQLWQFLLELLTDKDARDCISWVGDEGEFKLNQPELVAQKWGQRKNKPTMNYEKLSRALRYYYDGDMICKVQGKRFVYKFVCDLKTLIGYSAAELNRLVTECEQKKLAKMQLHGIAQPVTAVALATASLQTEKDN
# Outline: as §1
# ERG = molecular target: T4, ERG (Homo sapiens, UniProt P11308 1-479); settings: protein: recombinant; tags: N-terminal GST; dsDNA, one strand shown
# T4 sequence: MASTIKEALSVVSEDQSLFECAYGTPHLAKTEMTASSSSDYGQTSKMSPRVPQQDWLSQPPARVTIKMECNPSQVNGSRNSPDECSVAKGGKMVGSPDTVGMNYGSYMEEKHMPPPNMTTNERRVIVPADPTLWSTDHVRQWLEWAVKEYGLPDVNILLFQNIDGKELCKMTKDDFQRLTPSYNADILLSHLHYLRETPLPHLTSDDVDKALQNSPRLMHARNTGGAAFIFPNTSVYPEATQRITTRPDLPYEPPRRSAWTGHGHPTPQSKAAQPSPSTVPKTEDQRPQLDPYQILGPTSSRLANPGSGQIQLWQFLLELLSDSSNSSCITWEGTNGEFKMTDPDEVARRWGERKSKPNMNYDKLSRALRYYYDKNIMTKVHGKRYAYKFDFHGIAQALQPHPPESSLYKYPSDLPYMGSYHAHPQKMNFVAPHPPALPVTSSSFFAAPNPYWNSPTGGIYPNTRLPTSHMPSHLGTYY
# Outline: as §1
# ELF1 = ELF1 (Homo sapiens, UniProt P32519 1-619); settings: protein: recombinant; tags: N-terminal GST; dsDNA, one strand shown
# Sequence of ELF1 (P32519 whole entry): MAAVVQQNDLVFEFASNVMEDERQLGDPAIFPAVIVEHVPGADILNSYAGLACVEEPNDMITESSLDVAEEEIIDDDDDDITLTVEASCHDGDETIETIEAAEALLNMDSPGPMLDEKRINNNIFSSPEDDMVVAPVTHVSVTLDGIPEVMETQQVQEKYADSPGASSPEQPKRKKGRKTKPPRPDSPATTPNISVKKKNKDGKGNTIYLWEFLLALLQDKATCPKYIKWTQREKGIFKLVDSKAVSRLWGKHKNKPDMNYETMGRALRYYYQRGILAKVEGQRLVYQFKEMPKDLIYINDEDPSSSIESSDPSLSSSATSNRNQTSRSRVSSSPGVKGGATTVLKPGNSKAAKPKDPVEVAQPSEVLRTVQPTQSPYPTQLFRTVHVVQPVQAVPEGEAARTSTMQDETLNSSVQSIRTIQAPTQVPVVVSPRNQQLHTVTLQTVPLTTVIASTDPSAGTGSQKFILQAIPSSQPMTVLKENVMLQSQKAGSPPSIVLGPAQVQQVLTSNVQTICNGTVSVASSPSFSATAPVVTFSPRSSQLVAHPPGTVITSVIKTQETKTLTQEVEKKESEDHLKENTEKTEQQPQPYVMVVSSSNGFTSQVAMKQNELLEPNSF
# Outline: as §1
# EHF = molecular target: T5, EHF (Homo sapiens, UniProt Q9NZC4 1-300); settings: protein: recombinant; tags: N-terminal GST; dsDNA, one strand shown
# T5 sequence: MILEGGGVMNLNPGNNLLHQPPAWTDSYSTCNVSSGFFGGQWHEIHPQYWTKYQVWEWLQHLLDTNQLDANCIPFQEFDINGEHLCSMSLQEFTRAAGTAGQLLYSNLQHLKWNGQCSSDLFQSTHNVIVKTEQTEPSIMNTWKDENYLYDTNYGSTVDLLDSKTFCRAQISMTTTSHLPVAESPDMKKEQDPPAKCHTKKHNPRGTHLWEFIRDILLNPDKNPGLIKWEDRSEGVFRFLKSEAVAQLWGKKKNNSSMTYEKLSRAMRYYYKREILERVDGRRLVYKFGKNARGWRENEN
# Outline: as §1
# SPI1 = SPI1 (Homo sapiens, UniProt P17947 1-270); settings: protein: recombinant; tags: N-terminal GST; dsDNA, one strand shown
# Outline: as §1
# SPIB = SPIB (Homo sapiens, UniProt Q01892 1-262); settings: protein: recombinant; tags: N-terminal GST; dsDNA, one strand shown
# Sequence of SPIB (Q01892 whole entry): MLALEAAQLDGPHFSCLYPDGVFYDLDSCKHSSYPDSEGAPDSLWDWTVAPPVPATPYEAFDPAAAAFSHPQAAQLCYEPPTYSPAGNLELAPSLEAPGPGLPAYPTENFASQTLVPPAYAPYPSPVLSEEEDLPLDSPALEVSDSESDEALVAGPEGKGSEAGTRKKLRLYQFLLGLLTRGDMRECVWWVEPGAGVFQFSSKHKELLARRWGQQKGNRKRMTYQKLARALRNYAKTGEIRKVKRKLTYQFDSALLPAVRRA
# Outline: as §1
# ELK3 = molecular target: T6, ELK3 (Homo sapiens, UniProt P41970 1-407); settings: protein: recombinant; tags: N-terminal GST; dsDNA, one strand shown
# T6 sequence: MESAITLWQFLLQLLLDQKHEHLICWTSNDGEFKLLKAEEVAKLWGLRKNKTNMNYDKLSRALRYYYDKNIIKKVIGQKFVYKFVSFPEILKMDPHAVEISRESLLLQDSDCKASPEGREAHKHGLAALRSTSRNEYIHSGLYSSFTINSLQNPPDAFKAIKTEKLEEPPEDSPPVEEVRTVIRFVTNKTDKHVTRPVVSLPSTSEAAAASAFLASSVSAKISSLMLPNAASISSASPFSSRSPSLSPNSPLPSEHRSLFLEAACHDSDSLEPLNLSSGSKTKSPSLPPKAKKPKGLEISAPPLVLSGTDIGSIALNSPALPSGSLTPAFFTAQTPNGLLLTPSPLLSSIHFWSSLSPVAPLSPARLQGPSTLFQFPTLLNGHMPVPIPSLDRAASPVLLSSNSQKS
# Outline: as §1
# FEV = molecular target: T7, FEV (Homo sapiens, UniProt Q99581 1-238); settings: protein: recombinant; tags: N-terminal GST; dsDNA, one strand shown
# T7 sequence: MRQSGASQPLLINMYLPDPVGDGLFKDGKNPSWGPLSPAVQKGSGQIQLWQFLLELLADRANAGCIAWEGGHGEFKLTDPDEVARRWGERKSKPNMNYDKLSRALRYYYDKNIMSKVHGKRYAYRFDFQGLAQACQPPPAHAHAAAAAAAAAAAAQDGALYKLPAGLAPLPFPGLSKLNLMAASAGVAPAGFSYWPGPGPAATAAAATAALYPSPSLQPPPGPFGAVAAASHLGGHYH
# Outline: as §1
# ETV5 = ETV5 (Homo sapiens, UniProt P41161 1-510); settings: protein: recombinant; tags: N-terminal GST; dsDNA, one strand shown
# Sequence of ETV5 (P41161 whole entry): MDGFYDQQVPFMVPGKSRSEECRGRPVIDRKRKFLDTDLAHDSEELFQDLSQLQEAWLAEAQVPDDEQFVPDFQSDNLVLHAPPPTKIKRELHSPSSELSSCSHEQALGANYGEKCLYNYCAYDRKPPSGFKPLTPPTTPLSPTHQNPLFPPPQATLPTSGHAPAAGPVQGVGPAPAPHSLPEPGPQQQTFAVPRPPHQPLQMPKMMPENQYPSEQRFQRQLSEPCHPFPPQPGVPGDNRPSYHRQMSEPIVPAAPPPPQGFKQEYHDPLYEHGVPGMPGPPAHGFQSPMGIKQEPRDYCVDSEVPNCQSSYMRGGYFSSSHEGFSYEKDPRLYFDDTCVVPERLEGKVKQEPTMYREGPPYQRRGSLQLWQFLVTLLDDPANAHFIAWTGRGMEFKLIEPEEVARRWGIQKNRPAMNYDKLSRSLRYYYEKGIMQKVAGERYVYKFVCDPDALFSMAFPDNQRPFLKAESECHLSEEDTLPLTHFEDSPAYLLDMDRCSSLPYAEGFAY
# Outline: as §1
# HSF1 = HSF1 (Homo sapiens, UniProt Q00613 1-529); settings: protein: recombinant; tags: N-terminal GST; chain copies: 3; dsDNA, one strand shown
# Sequence of HSF1 (Q00613 whole entry): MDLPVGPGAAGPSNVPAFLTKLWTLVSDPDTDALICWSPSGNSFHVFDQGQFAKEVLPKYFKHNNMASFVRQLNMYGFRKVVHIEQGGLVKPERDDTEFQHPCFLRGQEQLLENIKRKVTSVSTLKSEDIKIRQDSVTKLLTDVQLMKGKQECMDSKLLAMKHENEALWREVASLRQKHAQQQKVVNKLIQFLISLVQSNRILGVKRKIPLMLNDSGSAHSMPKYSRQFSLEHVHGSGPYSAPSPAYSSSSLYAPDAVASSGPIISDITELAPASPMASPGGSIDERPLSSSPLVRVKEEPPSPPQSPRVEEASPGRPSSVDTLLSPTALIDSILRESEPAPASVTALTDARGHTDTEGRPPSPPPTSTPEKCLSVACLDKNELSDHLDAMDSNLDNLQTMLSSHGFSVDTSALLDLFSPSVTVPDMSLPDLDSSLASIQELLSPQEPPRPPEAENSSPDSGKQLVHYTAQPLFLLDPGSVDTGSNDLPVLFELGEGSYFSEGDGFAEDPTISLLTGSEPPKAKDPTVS
# Outline: as §1
# SPIC = molecular target: T8, SPIC (Homo sapiens, UniProt Q8N5J4 1-248); settings: protein: recombinant; tags: N-terminal GST; dsDNA, one strand shown
# T8 sequence: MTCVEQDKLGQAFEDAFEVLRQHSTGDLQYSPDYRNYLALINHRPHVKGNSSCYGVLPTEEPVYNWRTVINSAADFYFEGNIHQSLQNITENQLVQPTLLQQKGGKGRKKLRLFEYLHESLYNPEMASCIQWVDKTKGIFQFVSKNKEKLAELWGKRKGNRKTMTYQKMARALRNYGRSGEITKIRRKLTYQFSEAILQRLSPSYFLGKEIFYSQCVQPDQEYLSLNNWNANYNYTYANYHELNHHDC
# Outline: as §1
# ELF4 = ELF4 (Homo sapiens, UniProt Q99607 1-663); settings: protein: recombinant; tags: N-terminal GST; dsDNA, one strand shown
# Sequence of ELF4 (Q99607 whole entry): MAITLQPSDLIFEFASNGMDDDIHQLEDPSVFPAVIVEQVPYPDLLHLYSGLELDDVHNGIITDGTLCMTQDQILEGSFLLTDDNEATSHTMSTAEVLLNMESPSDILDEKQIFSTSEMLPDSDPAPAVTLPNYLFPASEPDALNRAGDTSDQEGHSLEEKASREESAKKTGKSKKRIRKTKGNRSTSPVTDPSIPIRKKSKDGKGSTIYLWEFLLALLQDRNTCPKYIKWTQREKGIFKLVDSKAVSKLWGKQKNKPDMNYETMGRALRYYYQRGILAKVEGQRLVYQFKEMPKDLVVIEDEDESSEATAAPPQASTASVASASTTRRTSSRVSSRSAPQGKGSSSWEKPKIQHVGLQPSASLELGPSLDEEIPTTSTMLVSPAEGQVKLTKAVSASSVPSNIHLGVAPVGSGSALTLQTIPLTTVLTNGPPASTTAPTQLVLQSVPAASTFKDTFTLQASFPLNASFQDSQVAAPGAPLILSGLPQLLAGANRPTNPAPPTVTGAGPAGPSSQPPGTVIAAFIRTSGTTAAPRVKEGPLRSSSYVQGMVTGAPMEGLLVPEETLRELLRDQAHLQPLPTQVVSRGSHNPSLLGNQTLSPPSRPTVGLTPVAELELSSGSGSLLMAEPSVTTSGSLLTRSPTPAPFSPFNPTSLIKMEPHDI
# Outline: as §1
# ELK4 = molecular target: T9, ELK4 (Homo sapiens, UniProt P28324-2 1-405); settings: protein: recombinant; tags: N-terminal GST; dsDNA, one strand shown
# T9 sequence: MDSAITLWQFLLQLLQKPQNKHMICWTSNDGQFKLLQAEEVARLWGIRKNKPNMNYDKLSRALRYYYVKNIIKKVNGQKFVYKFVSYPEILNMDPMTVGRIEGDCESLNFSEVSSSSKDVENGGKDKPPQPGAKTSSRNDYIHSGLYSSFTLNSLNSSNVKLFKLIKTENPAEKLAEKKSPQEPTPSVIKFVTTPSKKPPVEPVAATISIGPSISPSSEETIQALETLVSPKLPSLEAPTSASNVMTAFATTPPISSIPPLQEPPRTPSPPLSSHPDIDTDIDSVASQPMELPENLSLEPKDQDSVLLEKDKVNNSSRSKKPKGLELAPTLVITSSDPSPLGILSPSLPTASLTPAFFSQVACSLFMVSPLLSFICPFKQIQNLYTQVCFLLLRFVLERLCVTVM
# Outline: as §1
# ETV2 = molecular target: T10, ETV2 (Homo sapiens, UniProt O00321 1-342); settings: protein: recombinant; tags: N-terminal GST; dsDNA, one strand shown
# T10 sequence: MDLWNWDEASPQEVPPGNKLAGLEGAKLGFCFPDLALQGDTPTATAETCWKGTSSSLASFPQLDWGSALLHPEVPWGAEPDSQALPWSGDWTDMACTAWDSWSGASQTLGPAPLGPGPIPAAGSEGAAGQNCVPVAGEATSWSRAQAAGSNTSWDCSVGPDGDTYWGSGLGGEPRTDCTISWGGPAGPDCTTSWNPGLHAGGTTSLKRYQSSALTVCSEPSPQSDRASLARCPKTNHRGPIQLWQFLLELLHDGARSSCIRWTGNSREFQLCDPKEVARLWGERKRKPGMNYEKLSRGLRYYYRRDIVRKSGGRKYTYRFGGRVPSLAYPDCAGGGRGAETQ
# Outline: as §1
# ELF3 = molecular target: T11, ELF3 (Homo sapiens, UniProt P78545 1-371); settings: protein: recombinant; tags: N-terminal GST; dsDNA, one strand shown
# T11 sequence: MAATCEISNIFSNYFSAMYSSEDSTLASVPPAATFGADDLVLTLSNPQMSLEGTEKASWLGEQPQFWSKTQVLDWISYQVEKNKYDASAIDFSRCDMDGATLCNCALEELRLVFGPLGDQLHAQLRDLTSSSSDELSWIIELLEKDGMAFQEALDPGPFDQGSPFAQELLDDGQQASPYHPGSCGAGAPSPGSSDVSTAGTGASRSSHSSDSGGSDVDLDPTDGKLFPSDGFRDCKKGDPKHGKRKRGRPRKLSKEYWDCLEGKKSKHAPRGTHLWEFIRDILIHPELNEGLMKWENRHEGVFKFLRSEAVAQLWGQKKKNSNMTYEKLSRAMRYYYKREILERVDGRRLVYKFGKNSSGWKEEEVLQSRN
# Outline: as §1
# CRX = CRX (Homo sapiens, UniProt O43186 1-299); settings: protein: recombinant; tags: N-terminal GST; dsDNA, one strand shown
# Sequence of CRX (O43186 whole entry): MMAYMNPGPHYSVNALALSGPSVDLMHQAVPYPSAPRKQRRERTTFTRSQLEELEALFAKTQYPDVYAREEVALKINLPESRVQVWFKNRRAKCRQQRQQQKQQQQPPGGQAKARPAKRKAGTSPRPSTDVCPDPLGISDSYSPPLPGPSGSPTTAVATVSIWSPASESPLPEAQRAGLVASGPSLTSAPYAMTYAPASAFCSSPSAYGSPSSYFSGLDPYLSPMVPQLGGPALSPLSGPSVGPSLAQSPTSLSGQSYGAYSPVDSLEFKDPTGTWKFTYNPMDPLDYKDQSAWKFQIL
# Outline: as §1
# ETV1 = ETV1 (Homo sapiens, UniProt P50549 1-477); settings: protein: recombinant; tags: N-terminal GST; dsDNA, one strand shown
# Sequence of ETV1 (P50549 whole entry): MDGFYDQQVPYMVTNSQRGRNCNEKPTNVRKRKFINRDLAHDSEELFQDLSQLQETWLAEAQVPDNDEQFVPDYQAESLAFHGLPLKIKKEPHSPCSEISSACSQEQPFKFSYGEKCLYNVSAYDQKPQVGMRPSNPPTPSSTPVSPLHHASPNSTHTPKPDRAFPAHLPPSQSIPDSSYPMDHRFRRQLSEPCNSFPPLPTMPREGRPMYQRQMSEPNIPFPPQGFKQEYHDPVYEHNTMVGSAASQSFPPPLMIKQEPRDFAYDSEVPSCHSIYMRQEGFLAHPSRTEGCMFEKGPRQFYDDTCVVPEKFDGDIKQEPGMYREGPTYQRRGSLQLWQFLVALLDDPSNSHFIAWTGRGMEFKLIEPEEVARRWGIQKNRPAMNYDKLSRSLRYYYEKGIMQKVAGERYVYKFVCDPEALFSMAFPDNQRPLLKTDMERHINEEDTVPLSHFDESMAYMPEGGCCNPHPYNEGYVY
# Outline: as §1
sequence,measurement,setting,value
CCGACT,binding signal,FLI1,"1.43 fold enrichment (6-mer frequency, TF over GST control)"
same,binding signal,ELK1,"1.6 fold enrichment (6-mer frequency, TF over GST control)"
same,binding signal,GABPA,"1.48 fold enrichment (6-mer frequency, TF over GST control)"
same,binding signal,ERG,"1.52 fold enrichment (6-mer frequency, TF over GST control)"
same,binding signal,ELF1,"1.44 fold enrichment (6-mer frequency, TF over GST control)"
same,binding signal,EHF,"1.48 fold enrichment (6-mer frequency, TF over GST control)"
same,binding signal,SPI1,"1.4 fold enrichment (6-mer frequency, TF over GST control)"
same,binding signal,SPIB,"1.64 fold enrichment (6-mer frequency, TF over GST control)"
same,binding signal,ELK3,"1.58 fold enrichment (6-mer frequency, TF over GST control)"
same,binding signal,FEV,"1.52 fold enrichment (6-mer frequency, TF over GST control)"
same,binding signal,ETV5,"1.44 fold enrichment (6-mer frequency, TF over GST control)"
same,binding signal,HSF1,"1.29 fold enrichment (6-mer frequency, TF over GST control)"
same,binding signal,SPIC,"1.53 fold enrichment (6-mer frequency, TF over GST control)"
same,binding signal,ELF4,"1.52 fold enrichment (6-mer frequency, TF over GST control)"
same,binding signal,ELK4,"1.56 fold enrichment (6-mer frequency, TF over GST control)"
same,binding signal,ETV2,"1.46 fold enrichment (6-mer frequency, TF over GST control)"
same,binding signal,ELF3,"1.55 fold enrichment (6-mer frequency, TF over GST control)"
same,binding signal,CRX,"1.45 fold enrichment (6-mer frequency, TF over GST control)"
same,binding signal,ETV1,"1.6 fold enrichment (6-mer frequency, TF over GST control)"
